HSF1 inhib: HSF1 inhibitors in luciferase reporter cells, primary screen, cell-based, NIH3T3, luminescence; NIH3T3-HGL HSE-luciferase, MG132-induced, luminescence 8 h; active compounds read low; AID 2098, 2009; 0.77% of 300,000 active; activity change, negative = inhibition, % at 7.5 µM (by protocol);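 active = more than half of replicate wells show activity change below -50%, luminescence cut by over half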;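 note: luciferase reports HSF-1 transcriptional activity via heat shock element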
S1P3 antag: S1P3 receptor antagonists, primary screen, cell-based; AID 485, 2006; inhibition, % at 4.98 µM; 0.27% of 170,000 active; Sphingosine 1-phosphate receptor 3 (Homo sapiens), Q99500; CHO S1P3 NFAT-BLA reporter, FRET fluorescence, antagonist mode;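 active = inhibition above the plate cutoff, the mean inhibition of test wells on that plate plus 3 SD, cut at about 28% in these data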;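 note: cells challenged with S1P at its EC80 of 0.8 µM; blue over green emission ratio from cleaved BLA substrate after 4 h stimulation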
Target sequence (Q99500 whole entry, looked up): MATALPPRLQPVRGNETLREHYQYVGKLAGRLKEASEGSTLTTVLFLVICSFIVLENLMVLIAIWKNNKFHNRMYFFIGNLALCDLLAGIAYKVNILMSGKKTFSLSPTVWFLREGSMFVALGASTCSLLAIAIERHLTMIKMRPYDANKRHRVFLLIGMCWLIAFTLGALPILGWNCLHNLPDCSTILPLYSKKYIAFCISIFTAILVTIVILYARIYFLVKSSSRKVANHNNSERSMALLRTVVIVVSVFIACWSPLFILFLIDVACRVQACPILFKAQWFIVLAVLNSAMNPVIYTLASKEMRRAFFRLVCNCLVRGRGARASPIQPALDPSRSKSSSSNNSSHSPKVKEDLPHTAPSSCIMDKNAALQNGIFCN
S1P4 antagonist: S1P4 receptor antagonists, primary screen, cell-based; 0.26% of 220,000 active; S1P4-expressing cells, antagonist mode, reporter read-out; inhibition, % at 4.98 µM; Sphingosine 1-phosphate receptor 4 (Homo sapiens), O95977; in the data active = inhibition above about 29%
Target sequence (O95977 whole entry, looked up): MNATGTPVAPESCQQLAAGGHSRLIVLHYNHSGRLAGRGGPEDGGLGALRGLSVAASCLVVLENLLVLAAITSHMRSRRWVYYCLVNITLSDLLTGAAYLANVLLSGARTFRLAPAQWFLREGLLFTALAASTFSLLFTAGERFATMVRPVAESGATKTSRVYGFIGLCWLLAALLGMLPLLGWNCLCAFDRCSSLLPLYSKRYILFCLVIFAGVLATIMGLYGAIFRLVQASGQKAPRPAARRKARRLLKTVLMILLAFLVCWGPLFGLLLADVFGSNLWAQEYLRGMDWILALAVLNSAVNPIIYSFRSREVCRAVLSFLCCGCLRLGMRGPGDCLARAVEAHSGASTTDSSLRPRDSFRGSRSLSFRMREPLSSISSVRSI
HSF1 activator: HSF-1 activators, primary screen, NIH3T3-HGL cells, MG132 stress, luminescence, single point. activation, % at 9 µM. 1.7% of 300,000 active. AID 504408, 2011. NIH3T3-HGL HSF-1 luciferase reporter, 8 h; 100% = twice DMSO control signal;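 active = mean replicate activation of at least 50% with a set share of replicates each reaching 50%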
Hsp70 act: Hsp70 transcriptional activators, primary screen, cell-based, HeLa, Hsp70 promoter luciferase, luminescence, 10 µM; HeLa Hsp70 promoter luciferase reporter; scaled: vehicle 0, proteasome-inhibitor control 100%; activation, % at 10 µM; 0.04% of 200,000 active; AID 1203, 2008;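 active = activation above the mean across all tested compounds plus 3 SD, cutoff set per campaign, cut at about 5.5% in these data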
S1P4 ag: S1P4 receptor agonists, primary screen, cell-based. 0.35% of 220,000 active. S1P4-expressing cell line, agonist reporter assay. activation, % at 4.98 µM. Sphingosine 1-phosphate receptor 4 (Homo sapiens), O95977; in the data active = activation above about 11%
Each line names hits and unclear results; the compound was inactive in the other large screens. In the library only some 2.9% were active in any assay of this set; here they are far more common.

CC(=O)Nc1ccc(C(=O)Nc2cc(C(F)(F)F)ccc2-n2cnc3ccccc32)cc1	none
O=C1CC(c2nc3ccccc3[nH]2)CN1c1ccccc1 (stereo not given)	none
COc1ccccc1C(=O)NC(=O)COC(=O)CCOc1cc(C)ccc1C	none (no result: S1P3 antag, S1P4 antagonist, Hsp70 act, S1P4 ag)
Cc1ccc(NC(=S)c2nc3ccccc3[nH]2)c(C)c1	HSF1 activator 72.2
Cc1nc2ccc(Br)cc2c(=O)n1Cc1cccs1	HSF1 activator 53.6 (no result: S1P3 antag, S1P4 antagonist, Hsp70 act, S1P4 ag)
CC(/C=N/NC(=O)Cc1cccs1)=C\c1ccccc1	HSF1 activator 122
CCC(=O)Nc1ccc(NC(=O)c2ccc3ccccc3c2)cc1	none (no result: S1P3 antag, S1P4 antagonist, Hsp70 act, S1P4 ag)
O=C(/C=C/Nc1ccccc1Br)c1ccccn1	HSF1 inhib -60.6 (no result: S1P3 antag)
CCOC(=O)N1CCN(C(=O)c2cc(OC)cc(OC)c2)CC1	none (no result: S1P3 antag)
CC(=O)c1cccc(NC(=S)NC(=O)c2cccc(C)c2)c1	HSF1 activator 64
O=C(Nc1nc(-c2ccccc2)cs1)C1CCCCN1S(=O)(=O)c1ccc(Cl)cc1 (stereo not given)	none (no result: S1P3 antag)
COc1ccc(F)cc1C(=O)C1CCCN(Cc2cccn2-c2ccccn2)C1 (stereo not given)	HSF1 inhib -64
C=CCc1cccc(CNc2c(C)cc(C)cc2C)c1O	none
CCN(c1ccc(NC(=O)c2ccc(N3CCCC3=O)cc2)cc1)C(C)C	none (no result: S1P3 antag, S1P4 antagonist, Hsp70 act, S1P4 ag)
Cc1cc(C)c2c(c1)/C(=N/NS(=O)(=O)c1ccc(Br)cc1)CCC2	HSF1 inhib -54.3 (no result: S1P3 antag)
Fc1ccc(-c2cc(-c3ccccc3)nc(-n3cccn3)n2)cc1	HSF1 inhib -69
Cc1cccc(NC(=S)NC(=O)c2ccco2)n1	none
CC(C)=C1C2CCC1C1C(=O)N(c3nc(-c4ccccc4)c(C)s3)C(=O)C21 (stereo not given)	HSF1 activator 74.1
Cc1nc([N+](=O)[O-])c(Br)n1Cc1ccccc1	HSF1 activator 77 (no result: Hsp70 act)
CCOc1ccc2[nH]c(=O)c(CN(Cc3ccco3)C(CC)c3nnnn3Cc3ccccc3)cc2c1 (stereo not given)	none
CCOC(=O)c1c(NC(=O)COC(=O)Cn2cnc3c2c(=O)n(C)c(=O)n3C)sc(C)c1CC	none (no result: S1P3 antag, S1P4 antagonist, Hsp70 act, S1P4 ag)
CCN(CC)C(=S)SCC(=O)Nc1ccc(S(N)(=O)=O)cc1	none
COc1ccc(Cc2nc3ccc(C(=O)NC(C)c4cn(C)nc4C)cc3o2)cc1 (stereo not given)	none (no result: S1P3 antag, S1P4 antagonist, Hsp70 act, S1P4 ag)
COC(=O)C1=NN(C(=O)c2ccc(Cl)cc2)C(O)(c2ccccc2)C1 (stereo not given)	HSF1 activator 141.9 (no result: S1P3 antag)
Cc1ccc(S(=O)(=O)N2CCN(C(=O)c3cccc(F)c3)CC2)cc1	HSF1 inhib -53.5
COc1ccccc1/C=C/C=C1\Oc2c(ccc(O)c2CN(C)C)C1=O	none (no result: Hsp70 act)
O=C(Nc1ccc(Nc2ccccc2)cc1)c1cc([N+](=O)[O-])ccc1Cl	HSF1 activator 134.2 (no result: S1P3 antag, S1P4 antagonist, Hsp70 act, S1P4 ag)
C=CSc1sc(Cl)c(N2CCOCC2)c1[N+](=O)[O-]	none
COc1cccc(NC(=S)Nc2cc(C)cc(C)n2)c1	HSF1 activator 55.8 (no result: Hsp70 act)
CC(=O)Nc1ccc(NC(=O)c2ccccc2Sc2ccc([N+](=O)[O-])cc2Cl)cc1	HSF1 activator 75.9
O=C(c1ccccc1Sc1ccc([N+](=O)[O-])cc1Cl)N1CCOCC1	none
O=C(CN1C2=NCCCN2c2ccccc21)c1ccc(Cl)cc1Cl	none
CC(C)(C)c1ccc(/C=N/Nc2ccc(C(=O)O)cc2)cc1	HSF1 inhib -86
CN(C)c1ccc(Nc2ncnc3ccc(Br)cc23)cc1	HSF1 inhib -53 (no result: S1P3 antag, S1P4 antagonist, Hsp70 act, S1P4 ag)
COc1ccc(-c2cnnc(N/N=C/c3ccc(O)c(O)c3)n2)cc1	none
O=C(O)CCC1(C(=O)O)OCCc2ccccc21 (stereo not given)	HSF1 inhib -66.7
N#C/C(=N\Nc1ccccc1[N+](=O)[O-])C(=N)N1CCCCC1	HSF1 activator 64
N#Cc1cc2c(nc1SCC(=O)Nc1sc3c(c1C#N)CCC3)CCC2	none (no result: S1P3 antag)
COc1ccc(C2c3ccc(O)cc3Oc3ncn(Cc4ccco4)c(=N)c32)cc1 (stereo not given)	HSF1 activator 75.2 (no result: Hsp70 act)
CCNC(=S)N/N=C/c1ccc(C(=O)O)cc1	none
COC(=O)c1ccccc1NC(=O)c1ccnn1C	none
CCOC(=O)c1c(NC(=O)c2ccco2)n(C2CCCCC2)c2nc3ccccc3nc12	HSF1 activator 78.3 (no result: S1P3 antag)
COc1ccc(C(=O)NNC(=S)NC(=O)c2cccs2)cc1	HSF1 inhib -74.4 (no result: S1P3 antag, S1P4 antagonist, Hsp70 act, S1P4 ag)
COc1cc(NC(=O)COC(=O)c2ccc(S(=O)(=O)N3CC(C)CC(C)C3)cc2)c(C)cc1[N+](=O)[O-] (stereo not given)	none
Fc1ccc(Sc2nc(-c3ccccc3)nnc2C(F)(F)F)cc1	HSF1 activator 66.5 (no result: S1P3 antag)
CN(C)c1nc(C=C(C#N)C#N)c(Cl)n1-c1ccc(F)cc1	HSF1 activator 94.9
COc1cc(/C=N/N=C(N)N)ccc1OCc1ccc(Cl)cc1	none
CCOCc1c(C(=O)Nc2ccc(OC)nc2)oc2ccccc12	none (no result: S1P3 antag, S1P4 antagonist, Hsp70 act, S1P4 ag)
CCOC(=O)c1ccc(NC(=O)C2CC3CCC2C3)cc1 (stereo not given)	HSF1 activator 63.9 (no result: S1P3 antag, S1P4 antagonist, Hsp70 act, S1P4 ag)
O=C(N/N=C/c1cccc(C(F)(F)F)c1)c1ccc(O)cc1	HSF1 inhib -74.5
Cc1ccc(C(=O)Cn2nnc(-c3ccccc3-n3cnnn3)n2)cc1	HSF1 activator 72.8
Clc1ccccc1/C=C/c1ccnc2ccccc12	none (no result: Hsp70 act)
Cc1ccnc(NC(=O)c2sc3cc(Cl)ccc3c2Cl)c1	HSF1 activator 54.3
COc1ccccc1NC(=O)Cn1c(=O)n(CCc2c[nH]c3ccccc23)c(=O)c2cccnc21	none
CC(=O)N1CCN(c2ccc(NC(=O)c3ccc([N+](=O)[O-])o3)cc2Cl)CC1	HSF1 inhib -88.0 (no result: S1P3 antag, S1P4 antagonist, Hsp70 act, S1P4 ag)
CC(=O)/C=C/n1c(=S)oc2ccccc21	HSF1 activator 141.4
Cc1ccc2[nH]c3c(=O)n(CCC4=CCCCC4)cnc3c2c1	none (no result: S1P3 antag)
Cc1nc(N(C)C)c2sc(=S)n(C)c2n1	S1P3 antag 95.9
O=C(N/N=C/c1ccc(Br)s1)c1c[nH]c2ccccc12	HSF1 activator 56.2
CCCCOC(=O)c1ccc(S(N)(=O)=O)o1	none
O=c1cc(-c2ccccc2)nc2cc(-c3ccc(F)cc3)[nH]n12	none (no result: S1P3 antag, S1P4 antagonist, Hsp70 act, S1P4 ag)
COC(=O)c1ccc(/C=C(\C#N)c2ccccn2)cc1	HSF1 activator 86
CCOC(=O)c1sc(NC(=O)c2sccc2C)cc1C	HSF1 activator 73.4 (no result: S1P3 antag)
COc1ccccc1CNC(=O)c1ccc(NS(=O)(=O)c2cccs2)cc1	HSF1 activator 64 (no result: S1P3 antag, S1P4 antagonist, Hsp70 act, S1P4 ag)
CCOc1ccc2nc(NC(=O)CSc3cn[nH]n3)sc2c1	HSF1 activator 55 (no result: S1P3 antag, S1P4 antagonist, Hsp70 act, S1P4 ag)
O=C1c2ccccc2C(Nc2ccc(F)c(Cl)c2)N1c1ccccn1 (stereo not given)	none

Screening data deposited in PubChem by several laboratories.
